Substitutions are numbered along the chain they refer to.

Common to all, as to test: PBM; 200 nM protein, PBS
Common to all, as to conditions: dsDNA, one strand shown

Experiment [1] addresses T1, SIX6 (Homo sapiens, UniProt O95475 114-200, L167I).
T1 sequence: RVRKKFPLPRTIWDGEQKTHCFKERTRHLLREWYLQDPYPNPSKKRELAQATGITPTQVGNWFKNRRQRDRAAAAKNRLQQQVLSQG

In experiment [2] the target is T2, SIX6 (Homo sapiens, UniProt O95475 114-200, T165P).
T2 sequence: T1 sequence with T52P, I54L

The target of experiment [3] is T3, SIX6 (Homo sapiens, UniProt O95475 114-200, L167M).
T3 sequence: T1 sequence with I54M

Experiment [4] addresses T4, SIX6 (Homo sapiens, UniProt O95475 114-200, T165G).
T4 sequence: T1 sequence with T52G, I54L

The target in experiment [5] is T5, SIX6 (Homo sapiens, UniProt O95475 114-200, T139Q).
T5 sequence: T1 sequence with T26Q, I54L

Experiment [6] deals with T6, SIX6 (Homo sapiens, UniProt O95475 114-200, L167V).
T6 sequence: T1 sequence with I54V

For experiment [7], the target named is T7, SIX6 (Homo sapiens, UniProt O95475 114-200, T165I).
T7 sequence: T1 sequence with T52I, I54L

With CCCGGCGG, the binding signal with SIX6 [1] was 9.11 upbm affinity estimate (log intensity, higher = more binding, comparable within an allelic series); in the experiment with SIX6 [2], 8.96 upbm affinity estimate (log intensity, higher = more binding, comparable within an allelic series); in the experiment with SIX6 [3] it was 9 upbm affinity estimate (log intensity, higher = more binding, comparable within an allelic series); with SIX6 [4], 9.14 upbm affinity estimate (log intensity, higher = more binding, comparable within an allelic series); with SIX6 [5], 9.18 upbm affinity estimate (log intensity, higher = more binding, comparable within an allelic series); in the experiment with SIX6 [6] it was 9.07 upbm affinity estimate (log intensity, higher = more binding, comparable within an allelic series). In addition, in the experiment with SIX6 [7], the binding signal was 9.08 upbm affinity estimate (log intensity, higher = more binding, comparable within an allelic series).

Source of the values: PMC11006913.
